The list is not random: actives were taken first. Their share in the collection is about 2.3%.
C diff growth: blocks growth of Clostridium difficile; 86,000 tested, 0.25% active; Clostridium difficile clinical isolate growth, OD600, 24 h; hits give low values; growth activity, negative = inhibition, % at 16 µg/mL (by protocol); AID 1259249;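 active means mean growth activity at or below -80% and every replicate also at or below -80%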;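 further: 0% = DMSO wells and -100% = levofloxacin 16 µg/mL wells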
Pf Dd2 growth: P. falciparum Dd2 growth inhibition. SYBR Green, 72 h; hits give low values. activity change, % at 10 µM. 94,000 tested, 2.3% active. AID 1159554; in the data active means activity change below about -80%
Numbers without * were called inactive; . = no result given; ! = a repeat was not active.

SMILES | C diff growth | Pf Dd2 growth
COc1cccc(CN2CC3(CN(C(=O)Nc4c(C)noc4C)C3)c3c([nH]c4cc(OC)ccc34)[C@@H]2CO)c1 | 5 | -5
N#C[C@@H]1[C@H](c2ccccc2-c2cccc(F)c2)[C@H](CO)N1C(=O)C1CCCC1 | 3 | -95*
C[C@H]1CN([C@@H](C)CO)C(=O)Cc2cc(NC(=O)CCC(F)(F)F)ccc2O[C@H]1CN(C)S(C)(=O)=O | 2 | -87*
CO[C@@H]1CN(C)C(=O)c2cc(NC(=O)c3ccc(Oc4ccccc4)cc3)ccc2OC[C@@H](C)NC[C@@H]1C | -5 | -92*
COc1ccc(NC(=O)Nc2ccc3c(c2)C(=O)N([C@H](C)CO)C[C@@H](C)[C@@H](CN(C)S(=O)(=O)c2ccc(OC)cc2)OCCCC[C@H](C)O3)cc1 | 0 | -19
COc1ccc(NC(=O)N(C)C[C@H]2OCc3ccccc3-c3c(n(C)c4ccccc34)C(=O)N([C@H](C)CO)C[C@H]2C)c(OC)c1 | -12 | -66
COc1ccc2c3c([nH]c2c1)[C@@H](CO)N(C(=O)Cc1ccccc1)CC31CCN(C(=O)Cc2ccccc2)CC1 | 25 | -87*
C[C@@H]1CN([C@@H](C)CO)C(=O)c2cc(NC(=O)Nc3ccc4c(c3)OCO4)ccc2O[C@@H](C)CCCCO[C@@H]1CN(C)CC1CCCCC1 | 2 | -79
COc1ccccc1C#Cc1ccc([C@@H]2[C@@H](C#N)N(C(=O)C3CCCC3)[C@@H]2CO)cc1 | -4 | -63
C[C@@H]1CN([C@@H](C)CO)C(=O)c2cc(C#CCN(C)C)cnc2O[C@H]1CN(C)C(=O)c1ccc2c(c1)OCO2 | 1 | -2
C[C@H]1CN([C@@H](C)CO)C(=O)c2cccc(NC(=O)c3cnccn3)c2O[C@@H]1CN(C)Cc1ccc(C(=O)O)cc1 | -3 | -14
CCS(=O)(=O)N1CC2(C1)[C@@H](c1ccccc1)[C@@H](CO)N2CCC(F)(F)F | -3 | 4
C[C@H](CO)N1C[C@H](C)[C@@H](CN(C)C(=O)Nc2ccccc2)Oc2cc(C#C[C@@H](C)O)ccc2S1(=O)=O | 4 | -11
CO[C@@H]1CN(C)C(=O)c2ccc(NC(=O)Nc3ccc(C(F)(F)F)cc3)cc2OC[C@H](C)NC[C@@H]1C | . | -21
C[C@@H]1CN([C@H](C)CO)S(=O)(=O)c2ccc(C#Cc3ccccc3)cc2O[C@@H]1CN(C)C(=O)C1CC1 | 4 | -82*
CO[C@H]1CN(C)C(=O)c2cc(NS(=O)(=O)c3cn(C)cn3)ccc2OC[C@@H](C)N(Cc2cccc(F)c2)C[C@@H]1C | . | -6
O=C(NCC[C@@H]1CC[C@@H](NC(=O)c2ccc3c(c2)OCO3)[C@H](CO)O1)Nc1cc(F)ccc1F | . | 14
C[C@H]1CCCCO[C@@H](CN(C)S(=O)(=O)c2cccs2)[C@@H](C)CN([C@@H](C)CO)C(=O)c2cc(NC(=O)Nc3ccc(C(F)(F)F)cc3)ccc2O1 | -10 | -89*
COCCNC(=O)C[C@@H]1CC[C@@H]2[C@@H](COc3ccc(NC(=O)Nc4ccccc4)cc3C(=O)N2C)O1 | -5 | -10
COc1ccc2c3c([nH]c2c1)[C@H](CO)N(C(=O)c1cccc(F)c1)CC31CN(C(=O)CC2CC2)C1 | -12 | -78
CO[C@@H]1CN(C)C(=O)c2cc(NC(=O)Nc3ccc(C(F)(F)F)cc3)ccc2OC[C@H](C)NC[C@H]1C | . | -89*
CCCC#Cc1cnc2c(c1)C(=O)N([C@H](C)CO)C[C@@H](C)[C@H](CN(C)C(=O)Nc1cc(F)ccc1F)O2 | -11 | -81*
COc1cccc(-c2cn(CC[C@@H]3CC[C@H](NC(C)=O)[C@@H](CO)O3)nn2)c1 | -10 | -12
COc1ccc2c3c(n(C)c2c1)[C@H](CO)N(C(=O)C1CC1)CC31CCN(C(=O)Nc2cccc(F)c2)CC1 | 16 | -82*
C[C@@H]1CN([C@H](C)CO)C(=O)c2cc(NC(=O)Nc3ccccc3)ccc2O[C@@H](C)CCCCO[C@@H]1CN(C)Cc1ccc(C(F)(F)F)cc1 | -1 | -85*
SMILES | C diff growth | Pf Dd2 growth
C(=C\c1ccc(C2[C@@H]3CN(Cc4nccs4)C[C@H]2N3)cc1)/c1ccccc1 (some centres not stated) | 47 | -88*!
COCC(=O)Nc1ccc2c(c1)OC[C@H](C)N(C(=O)c1ccccc1)C[C@H](C)[C@@H](OC)CN(C)C2=O | . | 19
COc1ccc(-c2ccc(C3[C@@H]4CN(Cc5cccc(OC)c5)C[C@H]3N4)cc2)cc1 (some centres not stated) | -81*! | -68
COc1ccc(S(=O)(=O)N(C)C[C@H]2OCCCC[C@@H](C)Oc3ccc(NC(=O)Cc4ccccc4)cc3C(=O)N([C@@H](C)CO)C[C@H]2C)cc1 | 7 | -71
C[C@H]1CN([C@@H](C)CO)C(=O)c2cc(Br)cnc2O[C@H]1CN(C)C(=O)Nc1ccc(F)cc1 | -4 | 36
C/C=C/c1ccc2c(c1)[C@H]1[C@H](CCN1S(=O)(=O)c1ccccc1)[C@H](CO)N2 | 5 | -6
C[C@H](CO)N1C[C@H](C)[C@@H](CN(C)C(=O)Nc2ccc(C(F)(F)F)cc2)OCCCC[C@H](C)Oc2ccc(NC(=O)C3CCCCC3)cc2C1=O | 5 | -86*
O=C(Cc1ccccc1)N1CC2(C1)[C@@H](c1ccccc1)[C@@H](CO)N2S(=O)(=O)Cc1ccccc1 | -5 | -6
C[C@@H]1CN([C@H](C)CO)C(=O)c2cc(NC(=O)c3ccccc3)ccc2O[C@@H](C)CCCCO[C@H]1CN(C)S(=O)(=O)c1ccc(Cl)cc1 | 0 | -85*
CCCC#Cc1cnc2c(c1)C(=O)N([C@@H](C)CO)C[C@@H](C)[C@H](CN(C)C(=O)Cc1cccnc1)O2 | . | 5
COc1cccc(CN2CC3(CCN(Cc4ccccn4)CC3)c3c([nH]c4cc(OC)ccc34)[C@@H]2CO)c1 | 10 | -89*
COc1cccc(C(=O)Nc2ccc3c(c2)C(=O)N(C)C[C@H](OC)[C@@H](C)CN(C(C)=O)[C@H](C)CO3)c1 | 3 | 4
CCCC#Cc1cnc2c(c1)C(=O)N([C@H](C)CO)C[C@H](C)[C@@H](CN(C)S(=O)(=O)c1cccc(OC)c1)O2 | -2 | -57
CC(C)NC(=O)Nc1ccc2c(c1)C(=O)N([C@@H](C)CO)C[C@@H](C)[C@H](CN(C)C)O2 | -1 | 4
CC(C)OC(=O)N(C)C[C@@H]1OCc2ccccc2-c2c(n(C)c3ccccc23)C(=O)N([C@H](C)CO)C[C@@H]1C | . | -16
CO[C@H]1CC[C@H]2CCOc3ccc(C#N)cc3C(=O)N(C)C[C@@H](OC)[C@@H](C)C(=O)N(C)C[C@H]1O2 | 5 | .
COc1cccc(S(=O)(=O)N2C[C@@H](O)COC[C@H]3O[C@H](CC(=O)N4CCOCC4)CC[C@@H]32)c1 | . | 6
C[C@@H]1CN([C@H](C)CO)C(=O)Cc2cc(NC(=O)Cn3cnnn3)ccc2O[C@H]1CN(C)Cc1ccccc1 | -1 | -12
COc1ccc(NC(=O)Nc2cccc3c2O[C@H](CN(C)C(=O)Nc2ccccc2)[C@@H](C)CN([C@H](C)CO)C3=O)cc1 | 5 | -4
CCCC(=O)Nc1ccc2c(c1)C(=O)N(C)C[C@H](OC)[C@@H](C)CN(C(=O)C1CCCC1)[C@H](C)CO2 | 3 | 19
O=C(c1ccc2c(c1)OCO2)N1CC(=O)N2[C@H](CO)[C@H](c3ccc(C#Cc4ccccc4)cc3)[C@H]2C1 | 10 | -82*
C[C@H](CO)N1C[C@H](C)[C@H](CN(C)Cc2ccc(O)cc2)OCc2ccccc2-c2c(n(C)c3ccccc23)C1=O | 54 | 30

From PubChem BioAssay
